The structures appear in SMILES notation. Inconclusive results are not listed. Unmarked numbers belong to inactive results. The call rests on the fitted dose curve; in most records, active means well fitted inhibition curve with a large enough effect; inconclusive means small, poorly fitted or top-dose-only effect; inactive means no such curve, though single readings can be large or run the other way.

The source of these data is PubChem BioAssay AID1573 (National Center for Advancing Translational Sciences (NCATS), 2009).

In the assay the target is Thyroid hormone receptor beta (Homo sapiens) (UniProt P10828). Briefly: Concentration Response Confirmation Assay for Inhibitors of the Interaction of Thyroid Hormone Receptor and Steroid Receptor Coregulator 2. The note with it: TRb LBD + Texas Red SRC2 peptide, fluorescence polarization, 5 h; series mostly up to 92.2 µM; activity, negative = inhibition: at the top concentration. An excerpt: NIH Molecular Libraries Probe Production Network [MLPCN] NIH Chemical Genomics Center [NCGC] MLPCN Grant: DK058080 Assay Provider: R. Kip Guy, St. Jude Children's Research Hospital NCGC Assay Overview: Thyroid receptor (TR) regulates many homeostatic processes including basal metabolism, cardiovascular function, body weight, and lipid trafficking. TR modulators are potential therapeutics for obesity and hyperlipidemias but current thyroid analogs have undesirable side effects, particularly cardiac stimulation. To identify inhibitors that specifically prevent the interaction of TR with the steroid receptor coregulator 2 (SRC2), a fluorescence polarization assay was screened. This assay detects interaction of the ligand-binding domain of human TRb with a Texas Red labeled SRC2 peptide, corresponding to a 20 amino acid region of the nuclear receptor interaction domain (Arnold et al., 2006). Small molecule inhibitors that block the interaction of TR and SRC2 are detected by a decrease in fluorescence polarization. This assay is a confirmation assay for AID 1469. Arnold, L. A.; Estebanez-Perpina, E.; Togashi, M.; Shelat, A.; Ocasio, C. A.; McReynolds, A. C.; Nguyen, P.; Baxter, J. D.; Fletterick, R. J.; Webb, P.; Guy, R. K. A high-throughput screening method to identify small molecule inhibitors of thyroid hormone receptor coactivator binding. Sci STKE 2006, p 13.
Sequence of Thyroid hormone receptor beta (Homo sapiens) (P10828 whole entry, looked up, the tested form may be a part): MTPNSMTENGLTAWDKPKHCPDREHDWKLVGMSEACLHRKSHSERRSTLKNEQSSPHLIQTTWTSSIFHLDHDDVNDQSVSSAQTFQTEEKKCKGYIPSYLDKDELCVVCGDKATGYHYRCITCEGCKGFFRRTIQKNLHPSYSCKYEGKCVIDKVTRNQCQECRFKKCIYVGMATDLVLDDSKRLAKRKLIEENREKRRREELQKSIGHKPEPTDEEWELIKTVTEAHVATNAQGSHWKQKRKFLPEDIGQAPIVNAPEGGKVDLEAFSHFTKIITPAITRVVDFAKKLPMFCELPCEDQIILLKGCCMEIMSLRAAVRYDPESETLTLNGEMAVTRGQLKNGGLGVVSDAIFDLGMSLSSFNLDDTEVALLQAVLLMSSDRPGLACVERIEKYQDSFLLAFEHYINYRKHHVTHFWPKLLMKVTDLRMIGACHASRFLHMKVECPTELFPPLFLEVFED
NCGC Assay Protocol Summary: For screening, 5 uL/well 0.6 uM TRb and 20 nM SRC2 Texas Red in protein buffer (20mM Tris hydrochloride, 100mM NaCl, 10% glycerol, 1mM EDTA, 0.01% NP-40, 1mM DTT, 1uM T3 and 5% DMSO) was dispensed into black solid 1536-well plates (Grenier) using a solenoid-based dispenser. Following transfer of 23 nL compound or DMSO vehicle by a pin tool, the plates were centrifuged 15 s at 1000 RPM and incubated 5 hr at ambient temperature. The plates were read by an Envision (Perkin Elmer) to detect fluorescence polarization of SRC2 Texas Red (555 nm excitation and 632 nm emission). Data were normalized to unbound (all components except TRb) and bound SRC2 Texas Red controls. In this assay, we provide % activity data for each concentration as well as potencies for the active compounds. Keywords: NIH Roadmap, MLPCN, MLI, MLSMR, qHTS, NCGC, qHTS, thyroid hormone receptor, steroid receptor coactivator, fluorescence polarization
On the technique in general: In fluorescence polarisation assays a small probe gives low polarisation when free and higher when bound to something large.
As for `Cc1cccc(S(=O)(=O)c2cn(Cc3ccccc3)c3cc(N4CCC(C)CC4)c(F)cc3c2=O)c1`, the “activity, negative = inhibition” value is -21.4% [at 184 µM].
Then `Cn1c(=O)[nH]c2nnc(-c3ccc(Cl)c(Cl)c3)nc2c1=O`, with 1.02%.
